SMILES strings stand for the structures.

Macrophage-stimulating protein receptor (Homo sapiens), sequence (Q04912 25-304 limits assumed): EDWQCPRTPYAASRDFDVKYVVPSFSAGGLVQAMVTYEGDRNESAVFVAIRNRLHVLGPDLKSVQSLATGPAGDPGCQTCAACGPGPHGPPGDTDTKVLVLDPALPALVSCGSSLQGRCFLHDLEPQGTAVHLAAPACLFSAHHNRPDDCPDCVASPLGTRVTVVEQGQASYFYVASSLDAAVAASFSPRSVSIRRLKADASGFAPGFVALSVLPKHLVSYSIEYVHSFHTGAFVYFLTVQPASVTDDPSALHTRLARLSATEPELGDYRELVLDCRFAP
Macrophage-stimulating protein receptor (Homo sapiens), sequence (Q04912 310-1400 limits assumed): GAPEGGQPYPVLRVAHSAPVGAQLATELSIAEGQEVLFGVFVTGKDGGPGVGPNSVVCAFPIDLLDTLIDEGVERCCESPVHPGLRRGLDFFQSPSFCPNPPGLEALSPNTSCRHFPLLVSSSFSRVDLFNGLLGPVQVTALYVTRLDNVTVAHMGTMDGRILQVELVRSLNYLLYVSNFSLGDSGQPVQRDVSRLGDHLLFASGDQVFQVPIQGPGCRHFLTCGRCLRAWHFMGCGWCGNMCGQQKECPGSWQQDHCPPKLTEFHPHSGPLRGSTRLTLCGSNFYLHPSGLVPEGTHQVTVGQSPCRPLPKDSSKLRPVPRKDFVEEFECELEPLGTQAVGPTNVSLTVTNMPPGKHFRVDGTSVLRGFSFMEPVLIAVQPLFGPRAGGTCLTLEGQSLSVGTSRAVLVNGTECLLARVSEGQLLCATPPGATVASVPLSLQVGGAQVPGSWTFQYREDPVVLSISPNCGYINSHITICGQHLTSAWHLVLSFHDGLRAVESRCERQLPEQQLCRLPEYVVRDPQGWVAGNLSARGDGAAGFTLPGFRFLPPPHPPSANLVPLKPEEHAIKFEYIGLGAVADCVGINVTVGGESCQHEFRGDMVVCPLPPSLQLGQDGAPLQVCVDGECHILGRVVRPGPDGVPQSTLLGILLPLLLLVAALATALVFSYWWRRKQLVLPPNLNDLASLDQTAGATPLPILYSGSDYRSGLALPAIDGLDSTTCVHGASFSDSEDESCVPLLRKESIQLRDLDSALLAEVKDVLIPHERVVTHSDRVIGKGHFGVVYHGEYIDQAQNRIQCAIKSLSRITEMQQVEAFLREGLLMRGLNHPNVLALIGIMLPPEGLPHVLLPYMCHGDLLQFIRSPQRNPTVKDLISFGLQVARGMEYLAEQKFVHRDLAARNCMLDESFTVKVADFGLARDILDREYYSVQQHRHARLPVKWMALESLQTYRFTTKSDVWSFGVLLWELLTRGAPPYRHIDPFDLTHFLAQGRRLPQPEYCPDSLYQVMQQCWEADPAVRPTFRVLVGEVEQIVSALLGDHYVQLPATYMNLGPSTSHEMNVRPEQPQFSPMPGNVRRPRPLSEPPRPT

In one assay the target is Proto-oncogene tyrosine-protein kinase receptor Ret (Homo sapiens) (UniProt P07949). The note with it: at 1 µM.
Proto-oncogene tyrosine-protein kinase receptor Ret (Homo sapiens), sequence (P07949 whole entry): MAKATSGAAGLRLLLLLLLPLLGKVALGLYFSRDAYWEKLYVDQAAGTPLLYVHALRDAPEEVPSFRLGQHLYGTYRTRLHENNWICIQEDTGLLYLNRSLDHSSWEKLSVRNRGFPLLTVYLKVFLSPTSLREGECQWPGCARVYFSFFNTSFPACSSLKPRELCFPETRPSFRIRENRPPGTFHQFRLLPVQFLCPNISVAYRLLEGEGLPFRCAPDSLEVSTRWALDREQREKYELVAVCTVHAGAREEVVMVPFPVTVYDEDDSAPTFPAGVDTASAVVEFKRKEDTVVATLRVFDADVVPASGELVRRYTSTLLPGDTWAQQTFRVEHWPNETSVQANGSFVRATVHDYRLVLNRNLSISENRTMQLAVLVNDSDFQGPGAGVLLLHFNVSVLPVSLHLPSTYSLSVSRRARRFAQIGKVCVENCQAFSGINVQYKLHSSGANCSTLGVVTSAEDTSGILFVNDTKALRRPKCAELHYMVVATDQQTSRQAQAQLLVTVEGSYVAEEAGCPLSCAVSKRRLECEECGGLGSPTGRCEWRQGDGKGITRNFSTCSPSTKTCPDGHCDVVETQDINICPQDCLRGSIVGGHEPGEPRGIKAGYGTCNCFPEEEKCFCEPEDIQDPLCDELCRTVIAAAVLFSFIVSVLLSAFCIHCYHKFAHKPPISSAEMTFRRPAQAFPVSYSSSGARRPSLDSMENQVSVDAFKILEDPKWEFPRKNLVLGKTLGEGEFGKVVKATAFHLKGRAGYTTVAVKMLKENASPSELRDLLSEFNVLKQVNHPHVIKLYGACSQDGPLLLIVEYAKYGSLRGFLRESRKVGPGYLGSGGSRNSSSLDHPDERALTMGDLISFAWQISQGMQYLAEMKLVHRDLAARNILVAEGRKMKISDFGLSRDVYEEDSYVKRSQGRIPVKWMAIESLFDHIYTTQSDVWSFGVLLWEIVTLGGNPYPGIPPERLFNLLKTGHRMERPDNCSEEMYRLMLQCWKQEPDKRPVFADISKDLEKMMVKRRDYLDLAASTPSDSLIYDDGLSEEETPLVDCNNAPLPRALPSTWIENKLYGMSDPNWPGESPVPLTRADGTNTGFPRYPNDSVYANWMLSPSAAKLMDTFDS
With `CC#CC(=O)Nc1cc2c(Nc3ccc(F)c(Cl)c3)ncnc2cn1`, the residual activity is 100%.
Consider `CC(=O)c1ccc(N2CCOCC2)cc1O`, for which the residual activity amounted to 99%.
As to `Oc1n[nH]c2nnc(-c3c(-c4ccccc4)nn4ccccc34)cc12`, the residual activity is 102%.
For the molecule `c1ccc2c(-c3ccncc3)c[nH]c2c1`, the residual activity was found to be 103%.
For the molecule `Nc1n[nH]c2nnc(-c3c(-c4ccccc4)nn4ccccc34)cc12`, the residual activity came to 108%.
`O=C1NC(=O)/C(=C\c2ccc3nccnc3c2)S1`: the residual activity came out at 98%.
On the same count and under the same terms, in the case of `COc1cccc(-c2cc(=O)c3ccccc3o2)c1N` it was 114%; in that of `CO[C@H]1[C@@H](OC)C[C@H](C)[C@@H](OC)C2=CC(=O)C=C(NC(=O)/C(C)=C/C=C/[C@H](OC)[C@@H](OC(N)=O)/C(C)=C/[C@@H]1C)C2=O`, 108%; in that of `Cc1cccc(-c2[nH]c(C(C)(C)C)nc2-c2ccc3c(c2)OCO3)n1`, 98%.
The same measure, in the same setting: the figure for `O=C1Nc2ccccc2/C1=C1/Nc2ccccc2/C1=N\OCCC(O)CO` (stereo unspecified) is 2%; for `N#CCCc1ccc2c(c1)-c1[nH]c3ccc([N+](=O)[O-])cc3c1CC(=O)N2` it is 80%.
Still for that read-out and setting: in the case of `CC(C)n1cnc2/c(=N/c3cccc(Cl)c3)nc(NCCO)[nH]c21` it was 93%; in that of `N#C/C(=C(\N)Sc1ccc(N)cc1)c1ccccc1C(F)(F)F`, 109%; in that of `Cn1nc2c3c(cccc31)C(=O)c1ccccc1-2`, 93%.

A further assay shares this target. The settings on record: at 10 µM.
For the molecule `CCN(CC)CCCCN1c2ccccc2Oc2ccc(Cl)cc21`, the residual activity stood at 117%.
As for `c1ccc(-c2n[nH]c3c2oc2ccccc23)cc1`, the residual activity was found to be 47%.
Regarding `Cc1nc2cc3nc(-c4cccs4)cnc3cc2n1C`, the residual activity turned out to be 35%.
Same read-out and setting: in the case of `Cc1cc(Nc2nc(-c3ccccc3)nc3ccccc23)n[nH]1` it was 0%; in that of `Oc1ccc(Nc2nc(-c3ccc(Cl)cc3)cs2)cc1`, 87%; in that of `CC(=O)O/N=C1\C(=C2\C(=O)Nc3cc(Br)ccc32)Nc2ccccc21`, -1%.
Consider `CCN(CC)C(=O)c1ccc(Nc2nc(OCC3CCCCC3)c3nc[nH]c3n2)cc1`, for which the residual activity came to 0%.
Turning to `CO[C@@H]1[C@H](N(C)C(=O)c2ccccc2)C[C@H]2O[C@]1(C)n1c3ccccc3c3c4c(c5c6ccccc6n2c5c31)C(=O)NC4`, the residual activity turned out to be 5%.
For the molecule `Oc1ccc(-c2nc(-c3ccc(F)cc3)c(-c3ccncc3)[nH]2)cc1`, the residual activity is 47%.
Regarding `CN(C)CCCn1cc(C2=C(c3c[nH]c4ccccc34)C(=O)NC2=O)c2ccccc21`, the residual activity amounted to 64%.
As for `COc1cc2ncnc(N3CCN(C(=O)Nc4ccc(Oc5ccccc5)cc4)CC3)c2cc1OC`, the residual activity stood at 82%.
`COc1cc2ncnc(Nc3ccc(NC(=O)c4ccccc4)cc3)c2cc1OC`: the residual activity turned out to be 12%.
Regarding `O=C1NC(=O)c2cc(Nc3ccc(F)cc3)c(Nc3ccc(F)cc3)cc21`, the residual activity came to 86%.
Turning to `COc1cc2ncc(-c3ccccc3)nc2cc1OC`, the residual activity is 92%.
As to `COc1cc2ncnc(Nc3ccc(Oc4ccccc4)cc3)c2cc1OC`, the residual activity came to 7%.
Same read-out and setting: the figure for `NC(=O)c1ccc2[nH]c(-c3ccc(Oc4ccc(Cl)cc4)cc3)nc2c1` is 85%; for `O=C1Nc2ccc(Br)cc2/C1=C\c1cc2c([nH]1)CCCC2` it is 69%.
As to `CC(C)n1cnc2c(NCc3ccccc3)nc(NCCCO)nc21`, the residual activity came out at 92%.
Consider `c1ccc(-c2n[nH]cc2-c2ccnc3ccccc23)nc1`, for which the residual activity came out at 91%.
With `CC#CC(=O)Nc1cc2c(Nc3ccc(F)c(Cl)c3)ncnc2cn1`, the residual activity amounted to 104%.
As for `CC(=O)c1ccc(N2CCOCC2)cc1O`, the residual activity was 109%.
Take `Oc1n[nH]c2nnc(-c3c(-c4ccccc4)nn4ccccc34)cc12`: the residual activity was 80%.
The same measure, in the same setting: in the case of `c1ccc2c(-c3ccncc3)c[nH]c2c1` it was 101%.
Regarding `Nc1n[nH]c2nnc(-c3c(-c4ccccc4)nn4ccccc34)cc12`, the residual activity came out at 58%.
`O=C1NC(=O)/C(=C\c2ccc3nccnc3c2)S1`: the residual activity came out at 96%.
Same read-out and setting: the figure for `COc1cccc(-c2cc(=O)c3ccccc3o2)c1N` is 83%; for `CO[C@H]1[C@@H](OC)C[C@H](C)[C@@H](OC)C2=CC(=O)C=C(NC(=O)/C(C)=C/C=C/[C@H](OC)[C@@H](OC(N)=O)/C(C)=C/[C@@H]1C)C2=O` it is 106%; for `Cc1cccc(-c2[nH]c(C(C)(C)C)nc2-c2ccc3c(c2)OCO3)n1` it is 107%.
For `O=C1Nc2ccccc2/C1=C1/Nc2ccccc2/C1=N\OCCC(O)CO` (stereo unspecified), the residual activity is -1%.
On the same count and under the same terms, the figure for `N#CCCc1ccc2c(c1)-c1[nH]c3ccc([N+](=O)[O-])cc3c1CC(=O)N2` is 49%.
For the molecule `CC(C)n1cnc2/c(=N/c3cccc(Cl)c3)nc(NCCO)[nH]c21`, the residual activity turned out to be 40%.
Regarding `N#C/C(=C(\N)Sc1ccc(N)cc1)c1ccccc1C(F)(F)F`, the residual activity is 90%.
The same measure, in the same setting: in the case of `Cn1nc2c3c(cccc31)C(=O)c1ccccc1-2` it was 63%.

A further assay addresses Macrophage-stimulating protein receptor (Homo sapiens) (UniProt Q04912). The settings on record: at 1 µM.
As for `CCN(CC)CCCCN1c2ccccc2Oc2ccc(Cl)cc21`, the residual activity is 105%.
For the molecule `c1ccc(-c2n[nH]c3c2oc2ccccc23)cc1`, the residual activity stood at 58%.
On to `Cc1nc2cc3nc(-c4cccs4)cnc3cc2n1C`, for which the residual activity was 106%.
On to `Cc1cc(Nc2nc(-c3ccccc3)nc3ccccc23)n[nH]1`, for which the residual activity is 79%.
With `Oc1ccc(Nc2nc(-c3ccc(Cl)cc3)cs2)cc1`, the residual activity is 95%.
Consider `CC(=O)O/N=C1\C(=C2\C(=O)Nc3cc(Br)ccc32)Nc2ccccc21`, for which the residual activity stood at 85%.
As for `CCN(CC)C(=O)c1ccc(Nc2nc(OCC3CCCCC3)c3nc[nH]c3n2)cc1`, the residual activity amounted to 72%.
In the case of `CO[C@@H]1[C@H](N(C)C(=O)c2ccccc2)C[C@H]2O[C@]1(C)n1c3ccccc3c3c4c(c5c6ccccc6n2c5c31)C(=O)NC4`, the residual activity is 47%.
Regarding `Oc1ccc(-c2nc(-c3ccc(F)cc3)c(-c3ccncc3)[nH]2)cc1`, the residual activity turned out to be 84%.
For the molecule `CN(C)CCCn1cc(C2=C(c3c[nH]c4ccccc34)C(=O)NC2=O)c2ccccc21`, the residual activity amounted to 102%.
As for `COc1cc2ncnc(N3CCN(C(=O)Nc4ccc(Oc5ccccc5)cc4)CC3)c2cc1OC`, the residual activity was found to be 74%.
Still for that read-out and setting: in the case of `COc1cc2ncnc(Nc3ccc(NC(=O)c4ccccc4)cc3)c2cc1OC` it was 87%; in that of `O=C1NC(=O)c2cc(Nc3ccc(F)cc3)c(Nc3ccc(F)cc3)cc21`, 104%.
Still for that read-out and setting: the figure for `COc1cc2ncc(-c3ccccc3)nc2cc1OC` is 98%.
In the case of `COc1cc2ncnc(Nc3ccc(Oc4ccccc4)cc3)c2cc1OC`, the residual activity amounted to 92%.
Take `NC(=O)c1ccc2[nH]c(-c3ccc(Oc4ccc(Cl)cc4)cc3)nc2c1`: the residual activity worked out at 74%.
The same measure, in the same setting: the figure for `O=C1Nc2ccc(Br)cc2/C1=C\c1cc2c([nH]1)CCCC2` is 116%; for `CC(C)n1cnc2c(NCc3ccccc3)nc(NCCCO)nc21` it is 88%.
Turning to `CC#CC(=O)Nc1cc2c(Nc3ccc(F)c(Cl)c3)ncnc2cn1`, the residual activity amounted to 101%.
Still for that read-out and setting: in the case of `CC(=O)c1ccc(N2CCOCC2)cc1O` it was 91%; in that of `Oc1n[nH]c2nnc(-c3c(-c4ccccc4)nn4ccccc34)cc12`, 70%.
For `c1ccc2c(-c3ccncc3)c[nH]c2c1`, the residual activity was 96%.
Regarding `Nc1n[nH]c2nnc(-c3c(-c4ccccc4)nn4ccccc34)cc12`, the residual activity turned out to be 66%.
With `O=C1NC(=O)/C(=C\c2ccc3nccnc3c2)S1`, the residual activity was 88%.
`COc1cccc(-c2cc(=O)c3ccccc3o2)c1N`: the residual activity came to 93%.
For `CO[C@H]1[C@@H](OC)C[C@H](C)[C@@H](OC)C2=CC(=O)C=C(NC(=O)/C(C)=C/C=C/[C@H](OC)[C@@H](OC(N)=O)/C(C)=C/[C@@H]1C)C2=O`, the residual activity turned out to be 85%.
For the molecule `O=C1Nc2ccccc2/C1=C1/Nc2ccccc2/C1=N\OCCC(O)CO` (stereo unspecified), the residual activity worked out at 75%.
Regarding `CC(C)n1cnc2/c(=N/c3cccc(Cl)c3)nc(NCCO)[nH]c21`, the residual activity was found to be 74%.
Still for that read-out and setting: the figure for `N#C/C(=C(\N)Sc1ccc(N)cc1)c1ccccc1C(F)(F)F` is 88%.
